Screening results deposited in PubChem by National Center for Advancing Translational Sciences (NCATS).
HT1080-NT tox = kills 2HG-producing HT-1080-NT fibrosarcoma cells | HT-1080-NT fibrosarcoma viability, CellTiter-Glo ATP luminescence, 48 h | Potency, µM (titrated, usually from 46.1 µM), without a hit: top-dose activity, negative = less viability, actives largely listed as cytotoxic | 360,000 compounds, 1.6% hits | AID 686970;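 also: NT is the 2HG producing partner of a matched IDH1 knockdown line; potency is read from the fitted curve at half-maximal effect; 0% = DMSO-treated cells and -100% = media-only wells without cells; nearly all actives have a fitted effect of over 55% in size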
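Luminescent CellTiter-Glo readout after 48 hours of compound exposure at 37 degrees C defined viability of HT-1080-NT cells. Activity was normalized to DMSO wells and cell-free media wells; concentration-response curves were fitted and assigned curve classes.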
DT40 TDP1 no CPT = qHTS for Inhibitors of human tyrosyl-DNA phosphodiesterase 1 (TDP1): qHTS in cells in absence of CPT; DT40 Tdp1-/- hTDP1 cells, no CPT, ATP luminescence, 48 h; Potency, µM (highest dose often 46.2 µM), for the others: at the top dose activity change, negative = growth inhibition, hits mostly inhibitors; 420,000 compounds, 15% hits; also: potency is read from the fitted curve at half-maximal effect; nearly all actives have a fitted effect of over 55% in size
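Cells were dispensed at 400 per well, compounds added by pin tool, plates incubated ≥48 hr at 37 °C, then CellTiter-Glo added for 30 min at room temperature before luminescence reading. Line: DT40 Tdp1-/- complemented with hTDP1; camptothecin omitted.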
IL1B secr inh = inhibitors of inflammasome signaling (IL-1 beta secretion). activity change, % at 57.5 µM. 360,000 compounds, 4.7% hits. THP-1 LPS/ATP IL-1B secretion, AlphaLISA, 16 h; hits give low values; in the data active = activity change below about -50%; inconclusive = mostly about -30% to -49%
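THP-1 cells pretreated 1 hr with compounds (up to 57.5 uM final), then stimulated with LPS (250 ng/mL final) plus ATP (1.25 mM final); secreted IL-1B measured by AlphaLISA after 16 hr, decreased signal indicating inhibition.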
DT40 TDP1 CPT = growth inhibition of DT40 Tdp1-/-;hTDP1 cells with camptothecin (screen for TDP1 inhibitors); chicken DT40 Tdp1-/-;hTDP1 cells + 20 nM CPT, ATP luminescence, 48 h; Potency, µM (series often up to 46.2 µM), without a hit: top-dose activity change, negative = growth inhibition, usual class: inhibitors; 420,000 compounds, 12% hits; AID 686979; also: potency is read from the fitted curve at half-maximal effect; nearly all actives have a fitted effect of over 55% in size
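Chicken DT40 Tdp1-/- cells stably complemented with human TDP1 were seeded at 400 cells/well in medium containing 20 nM camptothecin, exposed to pin-transferred compounds, and grown at 37 °C for at least 48 hr. Viability was read as ATP luminescence.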
HT1080 IDH1KD tx = HT-1080 IDH1 knockdown cell toxicity (counter line) | AID 686971 | Potency, µM (doses to about 46.1 µM), for the others: at the highest dose activity, negative = toxicity, hits mostly cytotoxic | 360,000 compounds, 2% hits | HT-1080 IDH1 knockdown viability, ATP luminescence, 48 h;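 also: potency is read from the fitted curve at half-maximal effect; 0% = DMSO wells and -100% = cell-free medium wells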
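Using the IDH1-knockdown HT-1080 line run in the same batch and compound series as the NT line, viability after 48 h at 37 °C was determined by CellTiter-Glo luminescence and expressed as % activity.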
uPA surface inh = inhibitors of cell surface uPA generation; cell surface uPA generation assay, qHTS; Potency, µM (series often up to 38.3 µM), without a hit: at the highest dose activity change, negative = inhibition, most hits filed as inhibitors; 330,000 compounds, 0.31% hits; active = well fitted inhibition curve with a large enough effect; inconclusive = small, poorly fitted or top-dose-only effect; inactive = no such curve, though single readings can be large or run the other way; tested in mouse RAW 264.7 cells; also: potency is read from the fitted curve at half-maximal effect; nearly all actives have a fitted effect of over 55% in size
Starred values were filed as active, the others as inactive; ? = inconclusive; . = not tested or not shown. An excerpt weighted towards active compounds, which were near 19% of everything screened. Unless noted, calls follow the shape of the dose curve; as a rule, active = well fitted curve in the direction sought with a large enough effect; inconclusive = small, poorly fitted or top-dose-only effect, or another doubt; inactive = no such curve, though single readings can be large; an effect the other way counts as inactive or inconclusive. Unless noted, % is scaled to controls: 0 for no effect and ±100 for the full control effect.

SMILES	HT1080-NT tox	DT40 TDP1 no CPT	IL1B secr inh	DT40 TDP1 CPT	HT1080 IDH1KD tx	uPA surface inh
Cc1cc(C)c(C(=O)/C=C/c2cccc3ccccc23)c(=O)[nH]1	?	9.2µM*	-85*	16µM*	?	-9%
COCc1cccc(-c2csc(C(O)c3ccc(F)c(OC)c3)n2)c1 (centres undefined)	-28%	21µM*	0	8.2µM*	-8%	.
CCc1nnc(NC(=O)CCc2ccc(C)o2)s1	-3%	-13%	-11	-23%	?	.
Cc1ccc(F)cc1NC(=O)c1sc2ncn(CC(=O)N3CCN(c4ccccn4)CC3)c(=O)c2c1C	0%	?	-5	9%	0%	23%
N#C/C(=C\Nc1ccc2cn[nH]c2c1)c1nc(-c2ccc(Cl)cc2)cs1	18µM*	23µM*	48	?	15µM*	-4%
COc1ccc(CCNC(=O)c2ccc(OC)c(OC)c2)cc1OC	18%	-12%	5	6%	21%	0%
COc1ccc(CNC(=O)c2cc(-c3ccc(Cl)cc3)n[nH]2)cc1	.	-8%	.	14%	.	.
Cc1cc(Cl)ccc1OCC(=O)N(Cc1ccco1)Cc1ccccc1F	.	16µM*	.	?	.	.
Cc1ccc(NC(=O)CN(C)S(=O)(=O)c2ccc3c(c2)n(C)c(=O)c(=O)n3C)cc1C	.	4%	.	7%	.	.
CC(C)(C)c1ccc(OCCC(=O)OCC(=O)NC(=O)NC2CCCC2)cc1	?	18µM*	-86*	18µM*	?	-9%
CCCCN(CC)C(=O)CSc1c2c(nc3ccc(Cl)cc13)CCCC2	.	16µM*	.	7.3µM*	.	.
COc1ccc(C(NC(=O)C2CCN(CCOc3ccc(Cl)cc3Cl)CC2)c2ccccc2C)cn1 (centres undefined)	-7%	?	-1	?	23%	.
Cc1cccc(NC(=O)Cn2c(=O)oc3ccccc32)c1C	-4%	?	-6	?	2%	9%
CC(C)CC(=O)n1sc(NC(=O)c2ccccc2)nc1=O	15%	21µM*	?	15µM*	13%	-5%
Cc1ccc(NC(=O)CN2C(=O)COc3ccc(S(=O)(=O)N4CCCCCC4)cc32)cc1C	.	15µM*	.	?	.	.
Cc1ccc(S(=O)(=O)N2CCOCC2)cc1C(=O)Nc1ccc(N2CCCCCC2)cc1	-14%	4.6µM*	-53*	4.6µM*	?	0%
CCOc1ccc(CCN2C(=O)C(=O)N([C@@H](CC(C)C)CN3CCC[C@H]3CN3C(=O)C(=O)NC[C@@H]3Cc3ccccc3)C[C@@H]2Cc2ccc(O)cc2)cc1	?	?	0	?	?	.
Cn1nnnc1Sc1ncnc2scc(-c3cccc(Br)c3)c12	.	.	.	.	.	8.9µM*
COC(=O)[C@@]1(Cc2ccc(F)cc2)[C@H]2c3cc(C(=O)N(C)C)n(CC4CC4)c3C[C@H]2CN1C(=O)c1ccccc1	?	18µM*	0	?	-28%	.
Cc1ccc(C)c(-c2ccc(=O)n(Cc3c(F)cccc3Cl)n2)c1	0%	?	-2	?	0%	35%
COc1ccc(NC(=O)C2=C(C)Nc3ncnn3C2c2ccc[nH]2)cc1 (centres undefined)	.	-10%	.	2%	.	.
CCC(C(=O)NCCc1c[nH]c2cc(OC)ccc12)c1ccccc1 (centres undefined)	9%	?	-6	-8%	1%	1%
CCn1c(/C=C/c2ccccc2)nc2ccccc2c1=O	-4%	?	-23	?	-13%	?
COc1ccc(-c2cc3nc(C)c(CCC(=O)NCc4ccccc4Cl)c(C)n3n2)c(OC)c1	.	13µM*	.	18µM*	.	.
COC(=O)CSC1=C(C#N)C(c2ccc(C)o2)CC(=O)N1 (centres undefined)	?	2.9µM*	5	15µM*	7.3µM*	-16%
Cc1ccc2sc(N(CCCN(C)C)C(=O)c3ccc(S(=O)(=O)N(C)C4CCCCC4)cc3)nc2c1C	-12%	5.8µM*	?	9.2µM*	?	?
CCS(=O)(=O)N1CCN(C(=O)c2ccc3nc(C)c(N(C)C(=O)CCc4ccccc4)n3c2)CC1	13%	-8%	40	-1%	9%	.
